Measurements published in PubChem BioAssay (NCI).
The panel holds about 79,000 compounds, 15% with a hit somewhere; the sample as a whole holds those more often. Cut-off read from the data, not from the text of the source: active = growth inhibition above about 70%; inactive = the rest.

Assays:
[1] = NCI Yeast Anticancer Drug Screen. Data for the rad50 strain (AID 155);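 note: 0% = growth of vehicle-only cultures of the same strain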; conditions: S. cerevisiae rad50 strain growth inhibition; at 50.0 µM; stronger effect = higher value
Method in brief: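 Readout: growth inhibition relative to vehicle-treated cultures. Compound exposure was carried out in a genetically defined yeast strain deficient in DNA damage repair.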

[2] = NCI Yeast Anticancer Drug Screen. Data for the mec2-1 strain (AID 157); conditions: S. cerevisiae mec2-1 strain, at 50.0 µM, stronger effect = higher value
Method in brief: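 Cells of the genetically defined mec2-1 yeast strain are incubated with test compound. Inhibition of growth is calculated against vehicle-treated controls.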

[3] = NCI Yeast Anticancer Drug Screen. Data for the sgs1 mgt1 strain (AID 161);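 note: 0% = growth of cultures given vehicle only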; conditions: S. cerevisiae sgs1 mgt1 strain, at 50.0 µM, stronger effect = higher value
Method in brief: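 Read-out: growth inhibition vs vehicle controls. Cells: mutant yeast strain deficient in DNA damage repair.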

[4] = NCI Yeast Anticancer Drug Screen. Data for the cln2 rad14 strain (AID 165);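 note: 0% = growth equal to vehicle treated cultures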; conditions: S. cerevisiae cln2 rad14 strain, at 50.0 µM, stronger effect = higher value
Method in brief: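 The screen exposed genetically defined yeast (cln2 rad14) to test compounds and scored growth inhibition relative to vehicle-treated controls.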

[5] = NCI Yeast Anticancer Drug Screen. Data for the bub3 strain (AID 167); conditions: S. cerevisiae bub3 mutant strain, at 50.0 µM, stronger effect = higher value
Method in brief: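 Readout: yeast growth inhibition, expressed relative to vehicle-only wells. The test organism is a mutant strain from a panel with lesions in DNA repair or checkpoint genes.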

[6] = NCI Yeast Anticancer Drug Screen. Data for the mlh1 rad18 strain (AID 175); conditions: S. cerevisiae mlh1 rad18 strain growth inhibition; at 50.0 µM; stronger effect = higher value
Method in brief: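 Compound-treated yeast growth, normalised to vehicle controls. Strain bears defined DNA repair mutations.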

Measured: growth inhibition

COC(=O)c1cc2ccc(O)c(O)c2cn1
inactive: [1] 41.1% | [2] 25.8% | [3] 60.3% | [4] 18.9% | [5] 62.4% | [6] 24.9%

Nc1ccccc1NC(=O)C(F)(F)F
inactive: [1] -2.45% | [2] -5.4% | [3] 3.3% | [4] -8.4% | [5] -8.75% | [6] 1.15%

CCOC(=O)C1=NNC(=O)C1
inactive: [1] 4.4% | [2] -2.95% | [3] 2.35% | [4] 9.85% | [5] -0.3% | [6] 4.75%

NS(=O)(=O)c1ccc(NC(=O)Nc2ccccc2)cc1
inactive: [1] -2.8% | [2] -5.35% | [3] 1.8% | [4] -18.1% | [5] 20.1% | [6] 22.3%

CN1C(=O)c2cnc3ccccc3c2C1(O)c1ccccc1 (stereo unspecified)
inactive: [1] -1.75% | [2] 1.35% | [3] 2.4% | [4] 5.25% | [5] 0% | [6] 3.9%

CN1N=C(c2ccccc2O)/C(=C/c2c(-c3ccccc3O)[nH]n(C)c2=O)C1=O
inactive: [1] 6.85% | [2] -0.55% | [3] -6.1% | [4] 0.75% | [5] 4.6% | [6] 31.9%

Cc1cc(-n2nnc3ccccc3c2=O)on1
inactive: [1] -21.2% | [2] -30.7% | [3] -17.1% | [4] -9.5% | [5] -26% | [6] 2.5%

O=c1[nH]c(=S)[nH]c2ncn(C3OC(CO)C(O)C3O)c12 (stereo unspecified)
inactive: [1] -13.4% | [2] -3.85% | [3] -8.15% | [4] -9.6% | [5] 5.65% | [6] -0.6%

N#C/C(=C/NC(=S)NCc1ccccc1)C(N)=O
inactive: [1] -32.6% | [2] -42.1% | [3] -4.6% | [4] 0.25% | [5] 6.7% | [6] -0.3%

CCOC(=O)c1ccc(N=NC2Sc3nc4ccccc4n3C2=O)cc1 (stereo unspecified)
inactive: [1] -23.6% | [2] -2.4% | [3] -2.65% | [4] -51.4% | [5] 21.8% | [6] -6.3%

CNC(=O)n1cnc(N)n1 (tested in a mixture with another compound)
inactive: [1] -13.2% | [2] 8.2% | [3] 16.7% | [4] -25.3% | [5] -10.9% | [6] 13%

CN(C)c1ccc(/C=C(\C#N)c2ccc(Cl)cc2Cl)cc1
inactive: [1] -15.8% | [2] -14.7% | [3] -0.35% | [4] -25.6% | [5] 7% | [6] 0.95%

COC1=CC(O)(CC(N)=O)c2ccccc2C1=O (stereo unspecified)
inactive: [1] -5.3% | [2] -8.65% | [3] 10.6% | [4] -11.4% | [5] -23.9% | [6] 4.85%

COC(=O)/C(=C/Cl)NC(C)=O
inactive: [1] 3.2% | [2] -7.55% | [3] -4.8% | [4] -9.9% | [5] 8.7% | [6] 5.8%

COc1nc(N)c(C(=O)CCl)c(=O)n1C
inactive: [1] 3.35% | [2] -7.5% | [3] 6.5% | [4] 0.35% | [5] -20.6% | [6] 16.5%

Cc1nc2ccc(Cl)cc2c(=O)[nH]1
inactive: [1] -6.35% | [2] -6.45% | [3] -8.65% | [4] -57.2% | [5] -16.2% | [6] 0.9%

NC(Cc1ccc(CP(=O)(O)O)cc1)C(=O)O (stereo unspecified)
inactive: [1] -44.8% | [2] -61.3% | [3] -55.1% | [4] -20% | [5] -27.5% | [6] -70.3%

O=C1Nc2ccc(Br)cc2C1(O)Cc1cccc([N+](=O)[O-])c1 (stereo unspecified)
inactive: [1] 7.35% | [2] 12.2% | [3] 13.5% | [4] 3.55% | [5] -12.9% | [6] 11.8%

Cc1ccc(CC(=O)C(=O)O)c([N+](=O)[O-])c1
inactive: [1] -9.7% | [2] 38.1% | [3] 4.5% | [4] -23.6% | [5] -17.9% | [6] 8.2%

Brc1cccc[n+]1CCC[n+]1ccccc1Br
inactive: [1] 14.8% | [2] 18.8% | [3] 28.2% | [4] 33.2% | [5] 19.4% | [6] 15.8%

CCOC(=O)C1CSCN1C(C)=O (stereo unspecified)
inactive: [1] -33.4% | [2] -20.6% | [3] -4.3% | [4] -34.5% | [5] -11.8% | [6] -21.9%
